Screening results as filed in PubChem.
Rows were chosen to be rich in hits. Some 1.2% of all compounds tested hit in one or more screens of this group.
RGS16-Gao HTS = modulates binding between human RGS16 and Galphao | binding response (% of control), % at 10 µM | bead-based flow cytometry RGS16-Galphao binding, fluorescence; actives lie on both sides | actives 0.38% (n = 220,000) | O15492+P09471;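 further: Galphao activated by GDP with aluminum fluoride before binding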
RGS4-Gao reg = modulates binding of RGS4 to human Galphao | binding response (% of control), % at 10 µM | actives 0.33% (n = 220,000) | AID 1415 | Multiplexed bead flow cytometry; actives lie on both sides; in the data active means binding response below about 49% or above about 150%; inactive means in between;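 further: fluorescent Galphao activated with aluminum fluoride binding bead-coupled RGS4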
Target sequence (P09471 whole entry, looked up): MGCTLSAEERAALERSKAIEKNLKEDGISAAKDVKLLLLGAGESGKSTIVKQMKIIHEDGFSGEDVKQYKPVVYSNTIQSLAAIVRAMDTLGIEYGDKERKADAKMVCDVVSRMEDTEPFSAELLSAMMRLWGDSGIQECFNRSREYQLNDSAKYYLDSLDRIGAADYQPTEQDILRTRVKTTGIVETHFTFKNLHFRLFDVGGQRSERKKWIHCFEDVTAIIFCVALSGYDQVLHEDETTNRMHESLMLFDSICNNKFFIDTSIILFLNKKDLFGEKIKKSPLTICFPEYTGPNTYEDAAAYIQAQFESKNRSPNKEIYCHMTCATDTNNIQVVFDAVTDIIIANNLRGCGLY
RGS7-Gao reg = modulates binding of RGS7 to human Galphao; P09471; Multiplexed bead flow cytometry; actives lie on both sides; binding response (% of control), % at 10 µM; actives 0.35% (n = 220,000); AID 1439; in the data active means binding response below about 49% or above about 150%; inconclusive means no clear call, values can overlap the other calls; inactive means in between;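 further: fluorescent Galphao held in activated GDP-AlF4 state binding bead-coupled RGS7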
RGS8-Gao = modulates binding of RGS8 to human Galphao; multiplexed bead flow cytometry; actives lie on both sides; response (percent of control binding), % at 10 µM; actives 0.34% (n = 220,000); in the data active means response below about 60% or above about 140%; inactive means in between;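 further: Galphao activated as the GDP aluminium fluoride complex binding bead-coupled RGS8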
GSH fluor = GSH bead compound fluorescence profile | actives 0.25% (n = 190,000) | GSH beads flow cytometry, compound fluorescence 488/530 nm; stronger effect = higher value | fluorescence (KMESF) at 10 µM; in the data active means fluorescence above about 89;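 further: glutathione beads carrying GST-tagged Bcl family fusion proteins plus one bare bead set; values are compound well signal with DMSO vehicle wells as background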
Avidin bead fluor = compound fluoresces at 488/530 nm on avidin beads; compound fluorescence 488/530 nm, flow cytometry; stronger effect = higher value; fluorescence (KMESF) at 10 µM; actives 0.38% (n = 220,000); AID 1775; in the data active means fluorescence above about 47
RGS4-Gao HTS = regulators of human RGS4-Galphao interaction; shares compounds with RGS16-Gao HTS; multiplexed bead flow cytometry, RGS–Galpha-o binding; RGS4–Galpha-o binding response, % at 10 µM; actives 99% (n = 1,600);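 further: fluorescently labeled Galpha-o bound to GDP with aluminium fluoride binding biotinylated RGS beads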
Biotin-avidin = interferes with biotinylated probe binding to avidin beads; shares compounds with RGS16-Gao HTS; streptavidin beads, fluorescein-biotin binding, flow cytometry; inhibition, % at 10 µM; 1,700 tested, under 10 active; AID 1783;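 active means inhibition above 50%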;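 further: median green fluorescence of gated singlet beads compared with DMSO control wells; 0% = DMSO wells and 100% = complete loss of bead fluorescence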
RGS8-Gao confirm = RGS8-Galphao interaction regulation, single point confirmation. shares compounds with RGS16-Gao HTS. bead-based flow cytometry RGS8-Galphao binding, fluorescence; actives lie on both sides. binding response (% of control), % at 10 µM. actives 3% (n = 1,700). AID 1836; in the data active means binding response below about 72% or above about 130%; inactive means in between;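 further: Galphao activated as GDP AlF4 complex before binding bead RGS8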
RGS7-Gao single = confirmation of regulators of human RGS7-Galphao interaction; shares compounds with RGS16-Gao HTS; bead-based flow cytometry RGS7-Galphao binding; actives lie on both sides; response (percent of control binding), % at 10 µM; actives 7.8% (n = 1,700); AID 1837; in the data active means response below about 75% or above about 130%; inactive means in between;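 further: fluorescent Galphao activated with GDP and aluminum fluoride binding bead-coupled RGS7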
RGS16-Gao single = RGS16-Galphao interaction regulation, single point confirmation. shares compounds with RGS16-Gao HTS. actives 4% (n = 1,700). response (% of control binding), % at 10 µM. bead-based flow cytometry, RGS16-Galphao binding; actives lie on both sides. AID 1838; in the data active means response below about 74% or above about 130%; inactive means in between;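 further: Galphao activated as the GDP aluminium fluoride complex binding bead-coupled RGS16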
RGS4-Gao confirm = RGS4-Galphao interaction regulation, single point confirmation; AID 1840; actives 4% (n = 1,700); binding response (% of control), % at 10 µM; RGS4-Galphao binding, multiplexed bead flow cytometry; actives lie on both sides; shares compounds with RGS16-Gao HTS; in the data active means binding response below about 74% or above about 130%; inactive means in between
RGS19-Gao conf = RGS19-Galphao interaction regulation, single point confirmation | response (percent of control binding), % at 10 µM | actives 5% (n = 1,700) | shares compounds with RGS16-Gao HTS | bead-based flow cytometry RGS19-Galphao binding; actives lie on both sides; in the data active means response below about 50% or above about 160%; inactive means in between;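 further: 100% = no compound control and 0% = blank background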
Numbers without * were called inactive; [ ] = remark or other dose. Unless noted, how the calls were made is not given here.

How did Clc1ccccc1Nc1c2c(nc3ncnn13)CCC2 do in these assays?
RGS16-Gao HTS: 101.9; RGS4-Gao reg: 98.1; RGS7-Gao reg: 97.2; RGS8-Gao: 100.6; GSH fluor: 33; Avidin bead fluor: 15

What do the screens show for `COc1ccc([N+](=O)[O-])cc1NC(=O)/C=C/C(=O)O`?
RGS16-Gao HTS: 13.5*; RGS4-Gao reg: 90.9; RGS7-Gao reg: 92.1; RGS8-Gao: 65.7; GSH fluor: 10; Avidin bead fluor: 2; RGS4-Gao HTS: 90.9*; Biotin-avidin: inactive; RGS8-Gao confirm: 103.4; RGS7-Gao single: 101.4; RGS16-Gao single: 106.8; RGS4-Gao confirm: 101.7; RGS19-Gao conf: 118.5

Results for OC(CSc1ccc(F)cc1)CN1CCN(c2ccccc2)CC1 (configuration not stated) ?
RGS16-Gao HTS: 101.1; RGS4-Gao reg: 102.5; RGS7-Gao reg: 100.7; RGS8-Gao: 98.2; GSH fluor: 14; Avidin bead fluor: 10

Results for Cc1cc(NS(=O)(=O)c2ccc(NC(NC(=O)C(C(F)(F)F)C(F)(F)F)(C(F)(F)F)C(F)(F)F)cc2)no1 ?
RGS16-Gao HTS: 40.4; RGS4-Gao reg: 101.2; RGS7-Gao reg: 155.4*[activator]; RGS8-Gao: 80.0; GSH fluor: 15; Avidin bead fluor: 3; RGS4-Gao HTS: 101.2*; Biotin-avidin: -1.6; RGS8-Gao confirm: 94.8; RGS7-Gao single: 98.1; RGS16-Gao single: 98.7; RGS4-Gao confirm: 98.3; RGS19-Gao conf: 96.6

What do the screens show for `O=C(CCn1nnc2ccccc21)N1CCN(c2ccccc2)CC1`?
GSH fluor: 43; Biotin-avidin: 0.0; RGS8-Gao confirm: 102.2; RGS7-Gao single: 106.1; RGS16-Gao single: 101.9; RGS4-Gao confirm: 102.1; RGS19-Gao conf: 101.9

How did COC(=O)C1CCN(CC(=O)Nc2ccc(OC)c(Cl)c2)CC1 do in these assays?
RGS16-Gao HTS: 107.8; RGS4-Gao reg: 101.1; RGS7-Gao reg: 99.5; RGS8-Gao: 103.0; GSH fluor: 9; Avidin bead fluor: 27

Results for O=C(CSc1nc2ccccc2s1)N/N=C/c1ccco1 ?
RGS16-Gao HTS: 100.9; RGS4-Gao reg: 98.4; RGS7-Gao reg: 100.1; RGS8-Gao: 102.4; GSH fluor: 10; Avidin bead fluor: 4

What do the screens show for `Cc1nnc(NC(=O)CSc2nnc(Cc3ccccc3)n2Cc2ccccc2)s1`?
RGS4-Gao reg: 107.0; RGS7-Gao reg: 98.3; RGS8-Gao: 108.9; GSH fluor: 41; Biotin-avidin: 0.8; RGS8-Gao confirm: 98.6; RGS7-Gao single: 45.3*; RGS16-Gao single: 78.6; RGS4-Gao confirm: 59.3*; RGS19-Gao conf: 46.5*
